Results filed as inconclusive are left out. Calls of active or inactive are those of the source. The call rests on the fitted dose curve; in most records, active means well fitted curve in either direction with a large enough effect (not every such curve was filed as active); inconclusive means small, poorly fitted or top-dose-only effect, or another doubt; inactive means flat fitted curve, though single readings scatter.
Experiment: AP1 Signaling Pathway (AID 357);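 further: ME-180 reporter cells stimulated with EGF at its EC50 level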
Conditions: ME-180 AP-1-bla reporter, EGF-induced, beta-lactamase ratio, 5 h; at 17.2 µM (top of the series) unless noted
Procedure, shortened: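 First, ME-180 AP-1-bla cells were cultured overnight at 37 °C in low-serum Opti-MEM. Next, titrated compounds with EC50 EGF were incubated 5 hours. Finally, CCF4 was added for 2.5 hours and the 460/530 nm ratio recorded.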
On the % scale 0 is the no-effect control and ±100 the full control effect.

Activity change, negative = inhibition, inactive:
CCCC1CC(=O)OC1(C)C(=O)CSc1n[nH]c(-c2ccccc2)n1 (stereo not drawn) -6.44%
Cc1nc(N2CCN(Cc3ccccc3)CC2)c(C#N)c2c1COC(C)(C)C2 -29.1%
CC(=O)c1cc(CN2CCCCC2)cc(OC(C)C)c1 15.3%
CCOC(=O)/C(C#N)=C1\Nc2ccccc2N=C1N(CC(C)C)CC(C)C 11.2%
Cc1cc(=O)oc2c(CN3CCC(C)CC3)c(O)c(Cl)cc12 22.4%
Cn1c(OCc2ccco2)nc2c1c(=O)n(Cc1ccc(Cl)c(Cl)c1)c(=O)n2C -3.54%
CC1(C)Cc2c(sc3nc(SCC#N)n(C4CCCCC4)c(=O)c23)CO1 1.9%
CCCCCCSC1=C(C#N)C(c2ccccc2)CC(=O)N1 (stereo not drawn) -25.4%
Cc1ccc(-n2c(=O)c3c4c(sc3n3c(C)nnc23)COC(C(C)C)C4)cc1 (stereo not drawn) -7.34%
N#CCSc1nc2c(cc1C#N)CCCCCC2 -14.6%
CCC(=O)Nc1nc2ccccc2n1Cc1ccccc1C 28.7%
CNC(=O)CC(C(=O)O)c1ccc(OC(C)C)cc1 (stereo not drawn) 5.59%
CCOC(=O)c1c(SC)nc(SC)c2c1CCC2 -12.6%
Cn1nnc2c(sc3nc(N4CCOCC4)c4c(c32)CCCC4)c1=O -0.625%
c1ccc(C2Nc3ccccc3-c3nc4ccccc4n32)nc1 (stereo not drawn) -3.28%
Cc1cc(C)n(CC2CC(=O)N(c3ccc(F)c(Cl)c3)C2=O)n1 (stereo not drawn) -5.28%
COc1cccc(CNc2ncc(Br)cc2Br)c1O -6.72%
C=CCOn1c(=O)c(-c2cc3ccccc3o2)[n+]([O-])c2ccccc21 -28.9%
Cc1ccc(S(=O)(=O)N2CCN(c3nc(C)c4c(c3C#N)CC(C)(C)OC4)CC2)cc1 1.26%
CC1(C)Cc2c(C#N)c(N3CCOCC3)nc(-c3ccccc3)c2CO1 -10.7%
Cc1nc2c(c(=O)n1CC1CCCO1)c1nc3ccccc3nc1n2Cc1ccc2c(c1)OCO2 (stereo not drawn) 1.65%
CCOC(=O)c1c(CN2CCN(C)CC2)n(C)c2cc(Br)c(OC)cc12 5.82%
CCCSc1nc(N2CCCC2)c2c(c1C#N)CC(C)(C)OC2 -3.22%
CCOC(=O)c1ccc(N=CC2=C(O)CC(c3ccco3)CC2=O)cc1 (stereo not drawn) 2.87%
CCCCCSc1nc(N2CCOCC2)c2c(c1C#N)CC(C)(C)OC2 -13.1%
CC(C)Sc1nnc2n(CCc3ccccc3)c(=O)c3c4c(sc3n12)COC(C)(C)C4 -19.5%
CCCCNC(=O)C(C#N)c1nc2ccccc2nc1N1CCN(Cc2ccc3c(c2)OCO3)CC1 (stereo not drawn) -18.8%
CCCOc1cc(CN2CCCCC2)cc(C(C)=O)c1 27.9%
COc1ccc(CCNc2oc(COc3ccccc3)nc2C#N)cc1 -23%
CCCCNC(=O)N(C)c1nncnc1C(=O)NC 16.6%
C=CCn1c(=O)c(C(=O)NCCN(CC)CC)c(O)c2ccccc21 14.7%
OCCNc1nc(-c2ccccc2)c2ccccc2n1 -11.6%
CCOC(=O)c1[nH]c2ccc(F)cc2c1NC(=O)CCN1CCSCC1 0.77%
Nc1c(C(=O)NCC2CCCO2)c2nc3ccccc3nc2n1/N=C/c1ccncc1 (stereo not drawn) -7.06%
CCN(CC)Cc1cc(C(C)=O)ccc1OCC(C)C 23.1%
COc1ccc(C2NC(=O)NC(O)(C(F)(F)F)C2C(=O)c2ccc(F)cc2)cc1 (stereo not drawn) -8.86%
O=C(NCc1cccnc1)/C(=N\O)c1ccccc1 -8.53%
CC(C)Cc1nc(N2CCN(C(=O)Cc3ccccc3)CC2)c(C#N)c2c1COC(C)(C)C2 -5.38%
CCOC(=O)c1[nH]c2ccc(OC)cc2c1NC(=O)CCN1CCc2ccccc2C1 -5.08%

Experiment: Stat Signaling Pathway (AID 446);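 further: ME-180 cervical cancer cells given 40 pM IL-6 alongside compound; SIE-controlled beta-lactamase reporter measured as 460/530 nm FRET emission ratio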
Conditions: ME-180 (cervical carcinoma) SIE beta-lactamase reporter, IL-6 stimulated, 5 h; at 17.2 µM (top of the series) unless noted
Procedure, shortened: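 Normalization used AC90 stimulation (300 pM IL-6) and AC90 inhibition (125 nM pan-JAK inhibitor at 40 pM IL-6). The underlying signal is SIE-driven beta-lactamase in ME-180 cells after 5 h IL-6 exposure with compound.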

activity, negative = inhibition, active:
Cc1ccc(S(=O)(=O)N2CCN(c3nc(C)c4c(c3C#N)CC(C)(C)OC4)CC2)cc1 89.5% [activator]

activity, negative = inhibition, inactive:
CCCC1CC(=O)OC1(C)C(=O)CSc1n[nH]c(-c2ccccc2)n1 (stereo not drawn) -7.88%
Cc1nc(N2CCN(Cc3ccccc3)CC2)c(C#N)c2c1COC(C)(C)C2 -15.6%
CC(=O)c1cc(CN2CCCCC2)cc(OC(C)C)c1 13.1%
CCOC(=O)/C(C#N)=C1\Nc2ccccc2N=C1N(CC(C)C)CC(C)C -4.73%
Cc1cc(=O)oc2c(CN3CCC(C)CC3)c(O)c(Cl)cc12 7.86%
Cn1c(OCc2ccco2)nc2c1c(=O)n(Cc1ccc(Cl)c(Cl)c1)c(=O)n2C 0.615%
CC1(C)Cc2c(sc3nc(SCC#N)n(C4CCCCC4)c(=O)c23)CO1 10%
CCCCCCSC1=C(C#N)C(c2ccccc2)CC(=O)N1 (stereo not drawn) -19.8%
Cc1ccc(-n2c(=O)c3c4c(sc3n3c(C)nnc23)COC(C(C)C)C4)cc1 (stereo not drawn) -0.5%
N#CCSc1nc2c(cc1C#N)CCCCCC2 5.36%
CCC(=O)Nc1nc2ccccc2n1Cc1ccccc1C 2.77%
CNC(=O)CC(C(=O)O)c1ccc(OC(C)C)cc1 (stereo not drawn) 5.76%
CCOC(=O)c1c(SC)nc(SC)c2c1CCC2 -4.26%
Cn1nnc2c(sc3nc(N4CCOCC4)c4c(c32)CCCC4)c1=O -0.897%
c1ccc(C2Nc3ccccc3-c3nc4ccccc4n32)nc1 (stereo not drawn) -0.281%
Cc1cc(C)n(CC2CC(=O)N(c3ccc(F)c(Cl)c3)C2=O)n1 (stereo not drawn) -2.55%
COc1cccc(CNc2ncc(Br)cc2Br)c1O -21.8%
C=CCOn1c(=O)c(-c2cc3ccccc3o2)[n+]([O-])c2ccccc21 -8.42%
CC1(C)Cc2c(C#N)c(N3CCOCC3)nc(-c3ccccc3)c2CO1 6.12%
Cc1nc2c(c(=O)n1CC1CCCO1)c1nc3ccccc3nc1n2Cc1ccc2c(c1)OCO2 (stereo not drawn) -13.4%
CCOC(=O)c1c(CN2CCN(C)CC2)n(C)c2cc(Br)c(OC)cc12 -13%
CCCSc1nc(N2CCCC2)c2c(c1C#N)CC(C)(C)OC2 6.07%
CCOC(=O)c1ccc(N=CC2=C(O)CC(c3ccco3)CC2=O)cc1 (stereo not drawn) -4%
CCCCCSc1nc(N2CCOCC2)c2c(c1C#N)CC(C)(C)OC2 9.95%
CC(C)Sc1nnc2n(CCc3ccccc3)c(=O)c3c4c(sc3n12)COC(C)(C)C4 -3.01%
CCCCNC(=O)C(C#N)c1nc2ccccc2nc1N1CCN(Cc2ccc3c(c2)OCO3)CC1 (stereo not drawn) -8.12%
CCCOc1cc(CN2CCCCC2)cc(C(C)=O)c1 7.32%
COc1ccc(CCNc2oc(COc3ccccc3)nc2C#N)cc1 -23.3%
CCCCNC(=O)N(C)c1nncnc1C(=O)NC 11.5%
C=CCn1c(=O)c(C(=O)NCCN(CC)CC)c(O)c2ccccc21 8.32%
OCCNc1nc(-c2ccccc2)c2ccccc2n1 -4.38%
CCOC(=O)c1[nH]c2ccc(F)cc2c1NC(=O)CCN1CCSCC1 0.475%
Nc1c(C(=O)NCC2CCCO2)c2nc3ccccc3nc2n1/N=C/c1ccncc1 (stereo not drawn) -9.64%
CCN(CC)Cc1cc(C(C)=O)ccc1OCC(C)C 13.1%
COc1ccc(C2NC(=O)NC(O)(C(F)(F)F)C2C(=O)c2ccc(F)cc2)cc1 (stereo not drawn) -0.989%
O=C(NCc1cccnc1)/C(=N\O)c1ccccc1 0.749%
CC(C)Cc1nc(N2CCN(C(=O)Cc3ccccc3)CC2)c(C#N)c2c1COC(C)(C)C2 -23.7%
CCOC(=O)c1[nH]c2ccc(OC)cc2c1NC(=O)CCN1CCc2ccccc2C1 -3.49%

Reference: PubChem BioAssay (NCATS)
